The results in this text go back to PubChem BioAssay (Tox21).

The structures appear in SMILES notation. Results filed as inconclusive are left out. Calls of active or inactive are those of the source. Unless noted, calls follow the shape of the dose curve; as a rule, active = well fitted curve in the direction sought with a large enough effect in the repeat runs; inconclusive = weak or mixed curves; inactive = no such curve, though single readings can be large; an effect the other way counts as inactive or inconclusive.

The nature of experiment [1]: qHTS assay to identify small molecule antagonists of the androgen receptor (AR) signaling pathway using the MDA cell line in the presence of 0.5 nM R1881 - cell viability counter screen (AID 1259242). Also: nearly all actives have a fitted effect of over 45% in size. Also: potency is read from the fitted curve at half-maximal effect. Put shortly: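 qHTS format. MDA-kb2 (MMTV-luc, AR/GR responsive) + cpd + 0.5 nM R1881 final, 16 hr 37C/0% CO2 → CellTiter-Fluor 30 min → fluorescence intensity.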
(qHTS replaces the single test concentration by a dilution series.)

A short description of experiment [2]: qHTS assay to identify small molecule HDAC inhibitors (AID 1259364). Also: potency is read from the fitted curve at half-maximal effect.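 Also: wild-type HCT-116 cells with endogenous class I/II HDAC activity; nearly all actives have a fitted effect of over 45% in size.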 Put shortly:
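Quantitative high-throughput format: overnight-seeded HCT-116 cells got compounds for 2 hr at 37C; HDAC-Glo I/II reagent added, 30 min RT, luminescence measured.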

The nature of experiment [3]: qHTS assay to identify small molecule agonists of the sonic hedgehog signaling (Shh) pathway - cell viability counter screen (AID 1259366). Also: potency is read from the fitted curve at half-maximal effect; nearly all actives have a fitted effect of over 50% in size. Summed up:
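Cells are plated at 2,000 per well and left 4hr at 37C, 5% CO2 before compound addition. After 23hr of treatment, CellTiter-Fluor reagent is added for 1hr at 37C and fluorescence is measured.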

Experiment [4] is described as follows: qHTS assay to identify small molecule antagonists of the sonic hedgehog signaling (Shh) pathway - cell viability counter screen (AID 1259367). Also: nearly all actives have a fitted effect of over 55% in size. Also: potency is read from the fitted curve at half-maximal effect. Summed up:
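Viability was read by CellTiter-Fluor fluorescence in the same wells, reagent added 23 hr into compound treatment and incubated 1 hr at 37C. The 3T3 Gli1-Luc reporter cells (2,000/well) received conditioned medium after compound and ran 24 hr.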

The nature of experiment [5]: qHTS assay to identify small molecule agonists of the sonic hedgehog signaling (Shh) pathway (AID 1259368; calls by dose curve;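 also: NIH/3T3-derived 3T3Gli1-Luc cells carrying a stable Gli1-driven firefly luciferase reporter; series mostly up to about 92 µM; nearly all actives have a fitted effect of over 15% in size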). Put shortly: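 Quantitative high-throughput format using a Gli1-driven firefly luciferase reporter line derived from NIH/3T3 cells. After a 24 hr compound treatment at 37 C and 5% CO2, luminescence reported Gli1 response element activity.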
A short description of experiment [6]: qHTS assay to identify small molecule antagonists of the sonic hedgehog signaling (Shh) pathway (AID 1259369; calls by dose curve; also: nearly all actives have a fitted effect of over 45% in size; also: potency is read from the fitted curve at half-maximal effect). Summed up:
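Stable Gli1-Luc reporter NIH/3T3 clone; quantitative HTS in stimulated mode with conditioned medium. Luminescence measured after 24hr compound treatment at 37 C.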

Experiment [7] in a line: qHTS assay to identify small molecule agonists of the androgen receptor (AR) signaling pathway in the presence of an antagonist - cell viability counter screen (AID 1259379). Also: potency is read from the fitted curve at half-maximal effect; nearly all actives have a fitted effect of over 25% in size. Summed up:
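Nilutamide-containing (3.0uM final) MDA-kb2 cultures, 3,000 cells/well, were treated with compounds across 15 concentrations. After 16 hr at 37C with no CO2, cell viability was determined by CellTiter-Fluor fluorescence in the luciferase assay wells.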

A short description of experiment [8]: qHTS assay to identify small molecule agonists of the estrogen receptor beta (ER-beta) signaling pathway - cell viability counter screen (AID 1259380). Also: potency is read from the fitted curve at half-maximal effect; nearly all actives have a fitted effect of over 30% in size. Summed up: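 Steps: plate ER-beta-UAS-bla HEK293T cells, rest 6 hr; add compounds in DMSO; incubate 16 hr at 37C, 5% CO2; add FRET substrate 2 hr; add CellTiter-Glo, wait 30 min at room temperature; read luminescence.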

Experiment [9] can be described thus: qHTS assay to identify small molecule agonists or antagonists of the thyroid stimulating hormone receptor (TSHR) signaling pathway - wild type cell line counter screen (AID 1259384; calls by dose curve). Put shortly:
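Counter screen in untransfected Hek293: compounds (15-point titration, triplicate) plus phosphodiesterase inhibitor Ro20-1724 added after 18 h plating; 30 min RT. Intracellular cAMP via competitive d2/cryptate immunoassay, 1 h incubation.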

A short description of experiment [10]: qHTS assay to identify small molecule agonists of the estrogen receptor alpha (ER-alpha) signaling pathway in the presence of an antagonist - cell viability counter screen (AID 1259386).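 Also: cells exposed to compounds for 22 h at 37 °C before the viability read; nearly all actives have a fitted effect of over 30% in size.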 Also: potency is read from the fitted curve at half-maximal effect. Put shortly:
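In this counter screen, compound effects on VM7Luc4E2 viability were tested in the presence of the antagonist ICI-182,780 at 10.0nM final. Compounds were dosed at 15 concentrations, exposure lasted 22hr, and the CellTiter-Fluor signal was read.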

Experiment [11] deals with Androgen receptor (Homo sapiens) (UniProt P10275). The experiment is described as follows: qHTS assay to identify small molecule antagonists of the androgen receptor (AR) signaling pathway using the MDA cell line in the presence of 0.5 nM R1881 (AID 1259243). Also: potency is read from the fitted curve at half-maximal effect; nearly all actives have a fitted effect of over 50% in size. Summed up:
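Antagonist mode quantitative HTS in MDA-kb2 MMTV-luciferase cells, agonist R1881 at 0.5 nM final, 16 hr exposure at 37C and 0% CO2, luminescent detection.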

For experiment [12], the target named is Estrogen receptor (Homo sapiens) (UniProt P03372). The experiment is described as follows: qHTS assay to identify small molecule antagonists of the estrogen receptor alpha (ER-alpha) signaling pathway using the BG1 cell line in the presence of 0.1 nM 17-beta-estradiol (AID 1259244). Also: nearly all actives have a fitted effect of over 50% in size. Also: potency is read from the fitted curve at half-maximal effect. Summed up:
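Reporter is a stably transfected luciferase under four estrogen responsive elements in VM7Luc4E2 cells expressing native full-length ER-alpha; inhibition of 0.1 nM (final) 17beta-estradiol-driven signal over 22 h is read by luminescence.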

The target in experiment [13] is Estrogen receptor beta (Homo sapiens) (UniProt Q92731). The experiment is described as follows: qHTS assay to identify small molecule agonists of the estrogen receptor beta (ER-beta) signaling pathway (AID 1259377; active = well fitted activation curve with a large enough effect in the signal ratio in the repeat runs, not every such curve was filed as active; the % refers to the signal ratio). Summed up:
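Agonist mode cell assay in GripTite HEK293T cells expressing an ER-beta fusion that drives beta-lactamase from an Upstream Activator Sequence; 16 hr compound exposure at 37C, then 2 h LiveBLAzer B/G FRET substrate at room temperature, fluorescence read-out.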

Experiment [14] has as its target Androgen receptor (Homo sapiens) (UniProt P10275). The experiment is described as follows: qHTS assay to identify small molecule agonists of the androgen receptor (AR) signaling pathway in the presence of an antagonist (AID 1259381; calls by dose curve; also: nearly all actives have a fitted effect of over 15% in size). Put shortly:
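Reporter-gene luminescence from MDA-kb2 cells exposed 16hr at 37C (0% CO2) to 15-point compound titrations with 3.0uM final nilutamide as AR antagonist.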

Experiment [15] is described as follows: qHTS assay to identify small molecule antagonists of the estrogen receptor beta (ER-beta) signaling pathway - cell viability counter screen (AID 1259382). Also: nearly all actives have a fitted effect of over 55% in size. Also: potency is read from the fitted curve at half-maximal effect. Put shortly: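 Viability is scored by CellTiter-Glo luminescence (30 min, room temperature) in ER-beta-UAS-bla HEK293T wells already read for reporter fluorescence. Compound exposure lasts 16 hr at 37C alongside 1nM 17-beta-estradiol in charcoal-stripped serum medium.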

Experiment [16] addresses Estrogen receptor (Homo sapiens) (UniProt P03372). The experiment is described as follows: qHTS assay to identify small molecule agonists of the estrogen receptor alpha (ER-alpha) signaling pathway in the presence of an antagonist (AID 1259383; calls by dose curve; also: nearly all actives have a fitted effect of over 15% in size; also: potency is read from the fitted curve at half-maximal effect; as to activation: top concentration of the series differs between compounds). Summed up:
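Readout was ERE-driven luciferase luminescence in VM7Luc4E2 cells, which express full-length ER-alpha endogenously. Compounds were tested at 15 concentrations for 22hr alongside 10.0nM ICI-182,780 (final concentration).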

The nature of experiment [17]: qHTS assay to identify small molecule HDAC inhibitors - cell viability counter screen (AID 1259365). Also: series mostly up to about 92 µM; nearly all actives have a fitted effect of over 50% in size. Put shortly:
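Counter screen in wild-type HCT-116 cells: compounds dissolved in DMSO are pin-transferred onto overnight-plated cells and left 2hr at 37C. ATP-based CellTiter-Glo luminescence then measures viable cells.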

Experiment [18] deals with Thyrotropin receptor (Homo sapiens) (UniProt P16473). The experiment is described as follows: qHTS assay to identify small molecule antagonists of the thyroid stimulating hormone receptor (TSHR) signaling pathway (AID 1259385; calls by dose curve; also: nearly all actives have a fitted effect of over 20% in size). Put shortly: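 Antagonist mode: compound-treated TSHR-expressing HEK293 cells were stimulated with 1.5 ng/mL TSH (final) in presence of Ro20-1724 for 30 min at RT. HTRF cAMP detection after 1 h; each compound tested at 15 concentrations, triplicate.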
Chain of Thyrotropin receptor (Homo sapiens) (P16473 whole entry, looked up): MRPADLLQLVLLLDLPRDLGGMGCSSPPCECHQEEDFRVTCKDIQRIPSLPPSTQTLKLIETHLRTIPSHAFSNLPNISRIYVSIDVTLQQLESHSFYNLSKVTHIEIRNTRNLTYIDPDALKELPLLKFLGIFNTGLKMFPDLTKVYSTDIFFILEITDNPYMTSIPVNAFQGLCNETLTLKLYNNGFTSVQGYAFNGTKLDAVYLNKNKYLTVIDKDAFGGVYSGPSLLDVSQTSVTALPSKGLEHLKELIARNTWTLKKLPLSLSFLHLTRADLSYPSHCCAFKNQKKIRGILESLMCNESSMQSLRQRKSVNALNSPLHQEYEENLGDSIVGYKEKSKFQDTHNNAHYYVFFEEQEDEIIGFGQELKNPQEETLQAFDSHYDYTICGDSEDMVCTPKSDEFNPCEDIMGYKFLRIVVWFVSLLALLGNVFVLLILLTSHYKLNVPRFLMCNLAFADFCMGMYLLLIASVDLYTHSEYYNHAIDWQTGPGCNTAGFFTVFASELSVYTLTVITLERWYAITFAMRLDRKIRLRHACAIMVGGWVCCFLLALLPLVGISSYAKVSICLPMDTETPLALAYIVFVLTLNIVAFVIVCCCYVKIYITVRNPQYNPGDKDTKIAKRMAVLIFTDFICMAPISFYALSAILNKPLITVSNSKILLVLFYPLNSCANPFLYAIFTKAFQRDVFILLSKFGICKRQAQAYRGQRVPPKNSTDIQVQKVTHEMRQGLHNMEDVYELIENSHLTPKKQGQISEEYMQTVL

Chain of Estrogen receptor (Homo sapiens) (P03372 whole entry, looked up): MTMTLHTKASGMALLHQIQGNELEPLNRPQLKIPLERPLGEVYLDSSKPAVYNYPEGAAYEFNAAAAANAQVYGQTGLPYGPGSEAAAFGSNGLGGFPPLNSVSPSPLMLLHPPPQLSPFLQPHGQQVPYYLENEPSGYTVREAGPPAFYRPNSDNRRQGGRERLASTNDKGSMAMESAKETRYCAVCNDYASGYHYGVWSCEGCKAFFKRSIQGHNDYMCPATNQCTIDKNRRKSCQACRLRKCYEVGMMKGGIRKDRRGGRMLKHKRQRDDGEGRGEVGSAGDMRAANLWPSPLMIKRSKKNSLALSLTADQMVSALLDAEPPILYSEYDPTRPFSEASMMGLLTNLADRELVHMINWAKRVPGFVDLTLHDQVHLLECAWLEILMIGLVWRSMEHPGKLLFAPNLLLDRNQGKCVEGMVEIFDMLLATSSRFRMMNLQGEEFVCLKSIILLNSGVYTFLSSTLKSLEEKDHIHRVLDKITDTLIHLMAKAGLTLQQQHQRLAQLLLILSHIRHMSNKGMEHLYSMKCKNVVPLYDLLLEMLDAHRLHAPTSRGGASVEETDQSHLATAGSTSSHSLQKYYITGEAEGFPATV
Chain of Androgen receptor (Homo sapiens) (P10275 whole entry, looked up): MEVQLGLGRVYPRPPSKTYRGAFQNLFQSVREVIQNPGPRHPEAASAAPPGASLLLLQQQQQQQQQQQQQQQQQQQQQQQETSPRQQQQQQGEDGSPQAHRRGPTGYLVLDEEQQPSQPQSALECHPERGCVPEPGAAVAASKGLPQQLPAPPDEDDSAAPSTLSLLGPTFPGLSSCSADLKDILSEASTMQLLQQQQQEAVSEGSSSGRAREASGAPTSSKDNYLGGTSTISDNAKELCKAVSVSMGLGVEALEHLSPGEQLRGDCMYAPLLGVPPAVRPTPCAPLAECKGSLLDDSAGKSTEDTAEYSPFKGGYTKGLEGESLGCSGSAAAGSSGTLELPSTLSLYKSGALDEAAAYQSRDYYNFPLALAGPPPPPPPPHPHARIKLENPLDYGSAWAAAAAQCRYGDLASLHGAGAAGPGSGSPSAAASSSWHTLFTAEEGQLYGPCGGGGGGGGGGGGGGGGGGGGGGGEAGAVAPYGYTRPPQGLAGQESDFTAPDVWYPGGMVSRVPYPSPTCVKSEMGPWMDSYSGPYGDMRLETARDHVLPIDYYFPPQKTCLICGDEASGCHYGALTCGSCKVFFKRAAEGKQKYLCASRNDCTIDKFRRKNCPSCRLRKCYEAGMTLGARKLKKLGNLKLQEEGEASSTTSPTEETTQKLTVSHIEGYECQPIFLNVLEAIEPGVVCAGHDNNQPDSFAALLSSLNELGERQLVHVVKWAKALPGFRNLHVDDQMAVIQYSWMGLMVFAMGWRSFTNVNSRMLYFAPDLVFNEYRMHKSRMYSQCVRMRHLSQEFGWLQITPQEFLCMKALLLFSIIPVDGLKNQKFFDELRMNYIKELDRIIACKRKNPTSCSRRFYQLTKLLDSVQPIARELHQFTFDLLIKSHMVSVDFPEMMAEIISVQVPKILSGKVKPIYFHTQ
Chain of Estrogen receptor beta (Homo sapiens) (Q92731 whole entry, looked up, the tested form may be a part): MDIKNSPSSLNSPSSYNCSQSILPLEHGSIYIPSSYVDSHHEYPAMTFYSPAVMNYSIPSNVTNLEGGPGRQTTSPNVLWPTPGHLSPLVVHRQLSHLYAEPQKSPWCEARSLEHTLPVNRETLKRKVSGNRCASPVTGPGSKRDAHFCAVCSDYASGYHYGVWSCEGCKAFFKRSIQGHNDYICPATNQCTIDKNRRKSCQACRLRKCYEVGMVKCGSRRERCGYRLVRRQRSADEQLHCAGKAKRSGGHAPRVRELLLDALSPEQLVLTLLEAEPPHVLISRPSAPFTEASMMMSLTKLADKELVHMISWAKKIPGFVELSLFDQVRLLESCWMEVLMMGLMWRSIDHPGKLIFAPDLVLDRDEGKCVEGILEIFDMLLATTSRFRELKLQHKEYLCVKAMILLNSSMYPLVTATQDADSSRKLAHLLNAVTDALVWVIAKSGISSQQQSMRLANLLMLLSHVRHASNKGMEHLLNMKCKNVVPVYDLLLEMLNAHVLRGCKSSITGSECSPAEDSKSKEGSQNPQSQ

`CC1=C(/C=C/C(C)=C/C=C/C(C)=C/C=O)C(C)(C)CCC1`: the Potency in experiment [1] is 60.8 µM (active); in experiment [3], 30.5 µM (active); in experiment [4], 60.8 µM (active); in experiment [6] it was 15.3 µM (active); in experiment [7], 60.8 µM (active); in experiment [8], 24.2 µM (active). Also, the Potency in [10] is 60.8 µM (active). In addition, the Potency entry in experiment [2] and in experiment [5] was “inactive” each time. Moreover, the result in [9] was inactive.
With `O=C1c2c(O)ccc(Nc3ccc(CCO)cc3)c2C(=O)c2c([N+](=O)[O-])ccc(O)c21`, the Potency in experiment [11] is 54.5 µM (active); in [4], 48.6 µM (active); in [7] it was 43.3 µM (active); in experiment [8] it was 17.2 µM (active); in experiment [10] it was 30.6 µM (active). The Potency entry in experiment [12], in [5], in [13], in experiment [14], in [15] and in experiment [16] was “inactive” each time.
`Oc1ccc(C2(c3ccc(O)cc3)CC3CC2C2CCCC32)cc1` (stereo not given): the Potency in [11] was 52.3 µM (active); in [12] it was 0.117 µM (active); in experiment [3], 58.7 µM (active); in experiment [6] it was 20.8 µM (active); in [15] it was 26.2 µM (active). For the same compound, the Potency result in experiment [2], in experiment [17], in experiment [5], in experiment [14] and in experiment [16] was “inactive” each time.
For the compound `C/C=C1/C(=O)C[C@H]2[C@@H]3CCC4=CC(=O)CC[C@]4(C)[C@H]3CC[C@]12C`, the Potency entry in experiment [1], in [17], in experiment [4], in experiment [5], in experiment [15] and in experiment [16] was “inactive” throughout. Also, in experiment [10], the Potency result is “inactive”. Also, the Potency in [7] was 54.3 µM (active).
Consider `CCCCN1C(=O)[C@@H]([C@H](O)C2CCCCC2)NC(=O)C12CCN(Cc1ccc(Oc3ccc(C(=O)O)cc3)cc1)CC2`, for which the Potency result in experiment [1], in [2], in experiment [17], in experiment [5], in [13] and in [15] was “inactive” throughout. The Potency entry in experiment [16], in [18] and in experiment [10] was “inactive” throughout. The call in experiment [9] was inactive.
For the compound `Cc1oc(-c2ccccc2)nc1CCC(=O)c1ccc(CC2SC(=O)NC2=O)cc1` (stereo not given), the Potency entry in [1], in experiment [2], in experiment [17], in experiment [5], in experiment [6] and in [18] was “inactive” in each case. In [8], the Potency was 6.68 µM (active). In addition, the compound was classed as inactive in experiment [9].
Regarding `Oc1ccc(N=Nc2ccccc2)cc1`, the Potency in [11] is 31 µM (active); in experiment [2], 2.77 µM (active); in [3], 27.7 µM (active); in experiment [6] it was 43.8 µM (active); in experiment [7], 24.7 µM (active); in experiment [16] it was 24.7 µM (active). Further, the Potency in experiment [10] is 27.7 µM (active). For the same compound, the Potency result in [12], in experiment [17], in [5], in experiment [14] and in experiment [18] was “inactive” each time. Also, in experiment [9], the compound was classed as inactive.
